Legend:
Assay in all cases: PBM binding z-score (relative to random genomic background probes); higher = stronger binding; sequences stand for … in GC…GCGATTGACAGCGTAGAATGAAGG
[1] = system: PPARg:RXRa DBDmut IVT, anti-RXR (DBD mutation: RXRa K156A/R161A, NR concentration 270 nM, RXRa partner concentration 90 nM)
Outline: (§1)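 Probes were double-stranded and carried 34-nt variable regions with direct-repeat seeds, single-nucleotide variants, half-site ablations and random human genomic background sequences, printed on custom Agilent 4×180K protein-binding microarrays. Arrays were incubated 1 h with ligand-free nuclear receptor dimers in PBS pH 7.4, 2% milk, 0.02% Triton X-100, 1 mM DTT, 0.2 mg/mL BSA and 0.4 mg/ml salmon testes DNA. Antibodies against each partner (one per run) detected binding, and scanned fluorescence was regression-normalized. Binding z-scores use the random background probes as reference.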

[2] = system: PPARg:RXRa IVT, anti-PPARg (NR concentration 270 nM, RXRa partner concentration 90 nM)
Outline: as §1

[3] = system: PPARg DBDmut:RXRa IVT, anti-PPARg (DBD mutation: PPARg1 K132A/R137A, NR concentration 270 nM, RXRa partner concentration 90 nM)
Outline: as §1

[4] = system: PPARg DBDmut IVT, anti-PPARg (DBD mutation: PPARg1 K132A/R137A, NR concentration 270 nM)
Outline: as §1

[5] = system: PPARg homodimer (NR concentration 180 nM)
Outline: as §1

[6] = system: PXR:RXRa (NR concentration 270 nM, RXRa partner concentration 90 nM)
Outline: as §1

[7] = system: PXR homodimer (NR concentration 270 nM)
Outline: as §1

[8] = system: RARa:RXR (NR concentration 270 nM, RXRa partner concentration 90 nM)
Outline: as §1

[9] = system: RARa homodimer (NR concentration 270 nM)
Outline: as §1

[10] = system: RARb:RXRa (NR concentration 270 nM, RXRa partner concentration 90 nM)
Outline: as §1

Sequence | PBM binding z-score [1] | PBM binding z-score [2] | PBM binding z-score [3] | PBM binding z-score [4] | PBM binding z-score [5] | PBM binding z-score [6] | PBM binding z-score [7] | PBM binding z-score [8] | PBM binding z-score [9] | PBM binding z-score [10]
CCTACTGGGGCATTCAGAGGTCATTGATCATATG | 4.5 | 5.15 | 0.018 | 0.266 | 2.6 | 5.08 | 2.1 | 4.67 | 0.372 | 3.45
GGACCAAGGTGAATAGGTCGTTGATGAGTAGGCG | 1.58 | 2.18 | -0.0535 | -0.223 | 1.34 | 0.838 | 0.241 | 1.74 | 0.177 | 2.06
CGAACTAGGTCATCCAGGACGGTGAATACATTGA | 7.81 | 8.21 | 2.02 | 0.711 | 0.484 | 1.5 | 0.391 | 2.02 | 0.0502 | 3.78
CGTCCAAGGTCAAAGGAGGTCAGTGAAGACAGAT | 3.19 | 4.71 | 0.585 | -0.349 | 3.39 | 6.84 | 3.62 | 5.79 | 0.875 | 5.6
TCTTGTAGATTAAAGGTTAAGAAAGCCGAAGCCT | 1.85 | 2.24 | 0.866 | 0.455 | 1.17 | 1.13 | 0.203 | 2.09 | 1.4 | 1.53
TAGCCTAGGTCATTGGGCCAGTAGAGTACGCATC | 2.83 | 3.89 | -0.36 | -0.247 | 0.811 | 1.57 | -0.0607 | 2.13 | -0.3 | 3.54
AGTCAAAGTTCATGTAGGTAACGTAAGATATGCT | 0.795 | 4 | 1.62 | 2.1 | 3.26 | 5.3 | 5.21 | 3.76 | 0.859 | 4.81
CAGACTGGGGCAGAAAGGTTACCATACCATCCGG | 2.77 | 3.01 | -0.514 | -0.142 | 2.11 | 1.39 | -0.052 | 2.24 | 0.536 | 2.04
TCTAGTTGGTCAAAGGTCACAGACTCGAAATGCG | 3.8 | 6.51 | 1.4 | 1.43 | 5.86 | 6.19 | 1.54 | 7.67 | 3.5 | 5.12
TCGAGTAGGTTAGTCGGGGGATTCAGCCAACATA | 2.61 | 3.13 | 3.86 | 5.11 | 0.49 | 0.855 | 0.0667 | 0.615 | 0.264 | 0.779
TCTAGCAGGCCAGAAGGTCACTCAAGAGGTACGG | 1.1 | 0.932 | -0.221 | -1.25 | 2.43 | 2.79 | -0.00251 | 3.63 | -0.201 | 3.28
TCGAGTGGGTTAGGGGCATTCAGAATGGCGTCGA | 1.25 | 0.919 | -0.337 | -0.345 | 0.908 | 1.04 | 0.501 | 0.739 | 0.24 | 0.943
CAAACAGGGTCAGCTAGGCCAGAGTAGGGACGGC | 2.12 | 2.9 | 0.368 | 0.041 | 1.74 | 2.42 | 0.185 | 3.18 | 0.11 | 3.96
AGAACGAGGGCACGCTGAGTTGATAGCTGAGTAG | 4.41 | 3.75 | 0.643 | 0.101 | 0.829 | 1.57 | 0.136 | 1 | -0.945 | 2.57
AGAACGAGGGCACGCTGAGTTGAAAGCAGAGTAG | 3.49 | 3.67 | 0.808 | 0.246 | 0.111 | 1.36 | -0.00968 | 1.1 | -0.124 | 2.51
TCTAATAGTTGATTAGGGCAACCGAAACAGCGGA | 1.74 | 1.56 | 0.711 | 0.3 | 0.347 | 0.323 | -0.117 | 0.766 | -0.402 | 0.915
CGAACTAGGTCAGAACAGGACAGTGAGGGATGAT | 7.05 | 7.16 | 2.36 | 0.0779 | 0.578 | 0.829 | 0.211 | 1.06 | 0.238 | 2.94
ACAGACAGGTGAGTGACGGTAACTCAGCTGGACG | 0.522 | 0.563 | 0.246 | 0.557 | -0.526 | -0.527 | -0.705 | -0.525 | -0.487 | 0.377
ATATGTAGGTTAGCTCGGGTCATTCAGACTAGGC | 6.41 | 6.32 | 1.69 | 1.22 | 2.02 | 4.79 | 1.22 | 3.11 | 0.826 | 2.09
TTACCAAGGTGAGCTGAGGTCGTCGATCCAACTC | 0.887 | 2.1 | -0.228 | -0.875 | -0.188 | 3.92 | 0.167 | 1.43 | -0.863 | 1.8
TGTCAAAGTTCAAAGGTACCGTAAGTATCCACAC | 0.615 | 4.3 | 1.2 | 0.655 | 1.97 | 5.17 | 3.76 | 4.94 | 0.937 | 4.89
AATACAGGGTCACTAGGCCATAGTAGGTACGAAT | 4.35 | 6.47 | 2.07 | 1.76 | 2.21 | 3.31 | 0.565 | 4.46 | 0.595 | 4.11
TCTAGGTGGTCACGGAGGTCACACACGACGGGTA | 1.88 | 4.12 | 0.705 | 0.508 | 2.75 | 4.44 | 0.948 | 4.51 | 1.02 | 3.84
TGAATGAGCTTATAAGATCAGGGAACGTTGCAAA | -1.43 | -0.528 | 0.471 | 0.179 | -0.626 | -0.456 | -0.325 | -0.125 | -0.206 | -1.12

Sequence | PBM binding z-score [1] | PBM binding z-score [2] | PBM binding z-score [3] | PBM binding z-score [4] | PBM binding z-score [5] | PBM binding z-score [6] | PBM binding z-score [7] | PBM binding z-score [8] | PBM binding z-score [9] | PBM binding z-score [10]
CGAACTAGGTCAAGGACAGTGAGTCTCCGCACGC | 8.24 | 8.49 | 4.66 | 1.15 | 1.2 | 0.826 | -0.0553 | 1.87 | -0.462 | 3.83
AGAATGAGGTTACCAAAGATCGGGGAAACGCTTG | 4.19 | 3.16 | 0.767 | -0.00143 | 0.441 | 1.3 | -0.247 | 1.86 | -0.246 | 2.09
AGAATGAGGTTATTAAGATCTGGGAATTGCGGTC | 3.21 | 1.94 | 0.564 | 0.21 | 0.467 | 1.16 | 0.379 | 1.66 | -0.145 | 1.29
ATCTCTAGGTAACCAAGTTCAGTGTATGCCGAAC | 3.75 | 3.04 | 0.877 | 1.39 | 0.882 | 1.9 | 1.95 | 0.828 | 1.09 | 1.08
TAGCCTAGGTCTTTGGGCCAGTATAGTACGCATC | -0.223 | 0.546 | -1.01 | -0.496 | -0.656 | -0.782 | -0.961 | -0.806 | -0.737 | -0.161
TCATATTGGTAAAAGGTGAAAGTCGGTGTGGTAA | 2.97 | 2.77 | 1.12 | 2.43 | 2.62 | 1.43 | 0.68 | 2.1 | 2.36 | 2.01
GGGACTGGGGCATCAGCAGGTTACCATAACTTAA | 4.49 | 5.48 | 0.985 | 1.98 | 1.51 | 1.12 | 0.678 | 1.2 | 0.663 | 1.33
CGAACGAGGGCATGAGTTGAAAGCAAATGCCGAT | 2.92 | 2.09 | -0.35 | -0.394 | 0.0525 | 0.538 | -0.57 | 0.846 | -0.757 | 1.96
TCTCGGACGACACGAAGGTCAGAGCTTTCCAGAG | 1.39 | 0.576 | -1.3 | -0.777 | 1.07 | 1.61 | -0.245 | 1.95 | 0.13 | 2.8
CGTCCAAGGTTAATGCTAGGTCAGTGAAAGCATT | 1.24 | 1.56 | 0.173 | -0.333 | 1.1 | 1.81 | 0.209 | 2.86 | -0.141 | 2.83
ATATGTAGGTTAAGGGTCGTTCAGGTTGGTTCGC | 7.55 | 7.66 | 3.39 | 1.59 | 2.62 | 3.64 | 2.22 | 3.78 | 2.01 | 2.33
ACTATTAGTGGAGACGAGGGCAACCGATAGGTTG | -0.144 | 0.852 | 0.383 | 0.735 | -0.247 | 0.218 | 0.0964 | 0.0871 | 0.227 | 0.779
CCCGAAAGGTCGTGCTCAGGTGAGTATACCAAAC | 0.981 | 1.75 | 0.719 | 0.627 | 2.37 | 3.19 | 0.159 | 4.35 | 0.613 | 4.01
CGTCCAAGGTCAAAGGTCAGTGTAGAGATGACGG | 4.11 | 5.93 | 0.888 | 1.64 | 5.56 | 7.16 | 1.91 | 8.91 | 3.88 | 5.94
GATACAGGGTCAGCTAGAGGCAAGAGTATGGAAA | 0.7 | 2.39 | -0.415 | -0.265 | 0.979 | 2.1 | -0.207 | 2.8 | 0.136 | 3.97
CAAACTAGGTCACCGGAAGGTCGAAGTCCGCATG | 8.58 | 9.05 | 2.73 | 2.92 | 3.05 | 3.91 | 0.000336 | 4.49 | 1.1 | 4.8
ATCTATAGGTAAAGTTCAGTGAAAGATCGATAGA | 1.31 | 1.74 | 1.49 | 1.19 | 1.41 | 1.99 | 1.33 | 1.21 | 1.04 | 2.62
ATCTCGAGGTAACAAGTTCAGTGAAAGAGAGGAC | 0.257 | 1.41 | 0.523 | 1.06 | 0.56 | 1.74 | 1.63 | 1.3 | 0.416 | 1.73
AGTCAAAGTTCAATAGGTAACGTAAGATTCAGCT | 1.07 | 3.4 | 1.2 | 1.2 | 2.73 | 4.19 | 3.15 | 3.34 | 1.83 | 4.8
TCTGGTAGATCAGCAGGTTAAGAAAGCTGGCCAA | 0.973 | -0.29 | -0.344 | -0.477 | -0.534 | -0.014 | -0.669 | 0.363 | -0.495 | 0.127
TCTGCTAGATCAGTTGGTCAGCTAACGAGCTGCC | 0.357 | -0.283 | -0.43 | -0.675 | -2.6 | -0.872 | -1.07 | -0.915 | -1.97 | -0.199
ATACTAAGGTGATCGTGAGGTCGTTGATACTAAC | 1.4 | 1.73 | 0.74 | 1.39 | 1.65 | 3.74 | 1.93 | 2.88 | 0.716 | 1.77
TGAATGAGATTAAAGATCAGGGAACGTGGCGTCG | -0.695 | -0.415 | -1.12 | -0.126 | -0.076 | -0.42 | -0.498 | -0.467 | 0.0825 | -0.19
GCGACTGGTGCAAAGCAGGTTACCATAAGGTTGG | -0.384 | 0.329 | -0.718 | -1.22 | -0.73 | -0.0682 | -0.682 | 0.163 | -1.27 | -0.0547
